Compound activity from PubChem.
This is a sample that favours compounds with a hit; in the whole collection about 8.7% have one here.
ALOX12 inh = blocks human arachidonate 12S-lipoxygenase | purified 12hLO, xylenol orange hydroperoxide absorbance | Potency, µM (series often up to 108 µM), inactives show at the highest dose activity change, negative = inhibition, most hits filed as inhibitors | 1.1% of 580,000 active | AID 1671190; also: % is scaled to controls: 0 for no effect and ±100 for the full control effect
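Purified human 12hLO at 150 nM in 25 mM Hepes, 0.01% Triton X-100, pH 7.0, preincubated 15 min at room temperature with compound. Reaction started with 40 uM arachidonic acid, 30 min at room temperature. Hydroperoxide measured by Fe-xylenol orange, 573/405 nm absorbance ratio.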
JMJD2A Tudor inh = inhibitors of human JMJD2A Tudor domain. Potency, µM (doses to about 114 µM), inactives show at the highest dose activity change, negative = inhibition, usual class: inhibitors. 4.4% of 390,000 active. AID 504339. AlphaScreen JMJD2A-Tudor / H3K4me3 peptide binding. O75164; also: % is scaled to controls: 0 for no effect and ±100 for the full control effect; nearly all actives have a fitted effect of over 50% in size
Sfp PPTase inh = blocks B. subtilis Sfp PPTase activity | Q9F4F7 | Biochemical Sfp PPTase activity, qHTS | Potency, µM, for inactives: largest response in the series, negative = inhibition, usual class: inhibitors | 3.5% of 310,000 active | AID 1490;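 also: the enzyme is Sfp with the accession as filed and its product quenches rhodamine fluorescence; 0% = enzyme reaction without inhibitor and -100% = no enzyme wells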
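Reaction rates are the 30-min fluorescence difference (ex 525, em 598 nm) in wells containing 15 nM Sfp, 5 uM rhodamine-CoA and 12.5 uM BHQ-2-YbbR at pH 7.6 with 10 mM MgCl2.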
BAZ2B block = blocks human BAZ2B. 4.4% of 360,000 active. AID 504333. Potency, µM (series often up to 114 µM), inactives show top-dose activity change, negative = inhibition, hits mostly inhibitors. AlphaScreen BAZ2B-H3K14Ac peptide displacement. Q9UIF8; also: % is scaled to controls: 0 for no effect and ±100 for the full control effect; nearly all actives have a fitted effect of over 60% in size
Target sequence (Q9UIF8 whole entry, looked up): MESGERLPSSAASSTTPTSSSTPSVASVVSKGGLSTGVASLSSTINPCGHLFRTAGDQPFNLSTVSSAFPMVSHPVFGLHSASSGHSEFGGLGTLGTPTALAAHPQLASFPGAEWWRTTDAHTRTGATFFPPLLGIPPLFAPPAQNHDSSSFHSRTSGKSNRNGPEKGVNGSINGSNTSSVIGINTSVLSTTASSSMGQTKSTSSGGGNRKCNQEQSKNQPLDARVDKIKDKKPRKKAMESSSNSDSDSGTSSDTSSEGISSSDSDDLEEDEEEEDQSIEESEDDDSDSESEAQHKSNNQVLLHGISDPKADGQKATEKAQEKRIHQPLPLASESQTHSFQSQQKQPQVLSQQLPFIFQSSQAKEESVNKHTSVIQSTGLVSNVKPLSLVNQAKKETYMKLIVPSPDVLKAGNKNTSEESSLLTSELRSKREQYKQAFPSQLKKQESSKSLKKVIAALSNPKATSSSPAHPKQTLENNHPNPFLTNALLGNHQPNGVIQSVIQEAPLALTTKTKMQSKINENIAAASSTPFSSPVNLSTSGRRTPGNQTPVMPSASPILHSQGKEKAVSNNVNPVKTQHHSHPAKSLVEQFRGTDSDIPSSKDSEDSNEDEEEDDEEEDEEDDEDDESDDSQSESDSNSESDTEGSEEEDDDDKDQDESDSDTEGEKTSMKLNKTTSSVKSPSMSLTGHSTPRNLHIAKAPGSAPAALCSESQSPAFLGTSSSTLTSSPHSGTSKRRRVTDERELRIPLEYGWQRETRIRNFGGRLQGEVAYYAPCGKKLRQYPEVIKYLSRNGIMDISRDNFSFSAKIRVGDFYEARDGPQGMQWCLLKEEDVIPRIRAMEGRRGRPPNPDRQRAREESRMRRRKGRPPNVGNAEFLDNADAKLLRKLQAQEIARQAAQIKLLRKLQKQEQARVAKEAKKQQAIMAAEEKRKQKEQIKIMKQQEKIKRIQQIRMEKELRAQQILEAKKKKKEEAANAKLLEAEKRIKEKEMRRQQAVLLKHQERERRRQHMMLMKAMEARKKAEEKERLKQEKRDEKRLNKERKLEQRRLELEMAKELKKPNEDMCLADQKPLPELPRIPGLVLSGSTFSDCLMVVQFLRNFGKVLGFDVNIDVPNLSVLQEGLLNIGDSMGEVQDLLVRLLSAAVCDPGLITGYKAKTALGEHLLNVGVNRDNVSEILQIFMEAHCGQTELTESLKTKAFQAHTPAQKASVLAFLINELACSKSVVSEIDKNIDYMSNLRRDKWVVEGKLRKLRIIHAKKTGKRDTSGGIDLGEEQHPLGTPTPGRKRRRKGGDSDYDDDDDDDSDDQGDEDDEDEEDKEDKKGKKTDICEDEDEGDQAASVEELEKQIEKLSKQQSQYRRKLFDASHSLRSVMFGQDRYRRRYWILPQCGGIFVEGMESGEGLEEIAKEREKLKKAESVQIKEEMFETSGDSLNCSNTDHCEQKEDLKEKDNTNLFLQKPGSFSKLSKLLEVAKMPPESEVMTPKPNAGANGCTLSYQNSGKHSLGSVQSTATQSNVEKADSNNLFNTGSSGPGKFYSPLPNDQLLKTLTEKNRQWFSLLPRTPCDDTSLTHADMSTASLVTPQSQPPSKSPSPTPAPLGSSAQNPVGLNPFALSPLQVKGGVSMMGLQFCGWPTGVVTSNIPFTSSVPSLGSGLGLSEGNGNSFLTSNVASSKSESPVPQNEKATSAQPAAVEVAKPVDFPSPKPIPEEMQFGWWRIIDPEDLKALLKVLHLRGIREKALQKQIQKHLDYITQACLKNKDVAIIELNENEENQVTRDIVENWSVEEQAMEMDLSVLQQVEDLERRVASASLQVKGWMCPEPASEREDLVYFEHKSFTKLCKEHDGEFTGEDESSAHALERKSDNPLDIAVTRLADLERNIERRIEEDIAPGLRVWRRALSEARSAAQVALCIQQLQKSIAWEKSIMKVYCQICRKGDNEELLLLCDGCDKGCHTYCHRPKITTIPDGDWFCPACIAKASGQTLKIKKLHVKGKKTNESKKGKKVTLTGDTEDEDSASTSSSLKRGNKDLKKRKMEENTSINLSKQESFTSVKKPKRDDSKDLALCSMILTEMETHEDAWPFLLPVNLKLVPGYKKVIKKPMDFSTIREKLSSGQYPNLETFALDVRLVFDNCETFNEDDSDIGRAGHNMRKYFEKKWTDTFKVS
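AlphaScreen displacement of biotin-H3(5-23)K14Ac peptide (50 nM final) from BAZ2B (50 nM final) in PBS pH 7.4, 0.01% Tween-20; complex preformed 30 min RT, then compounds (top 110 uM) 30 min RT, beads 20 min dark.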
G9a inh = inhibitors of human histone lysine methyltransferase G9a | Q96KQ7 | G9a H3K9 monomethylation, AlphaScreen, 2 h | Potency, µM (series often up to 102 µM), for inactives: at the top dose activity, negative = inhibition, actives largely listed as inhibitors | 8.8% of 350,000 active; also: % is scaled to controls: 0 for no effect and ±100 for the full control effect; nearly all actives have a fitted effect of over 75% in size
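Step 1: enzyme (final 20 nM) with compound, 15 min RT. Step 2: substrate peptide 500 nM and SAM 20 uM, 2 h RT. Step 3: anti-H3K9me1 antibody and AlphaScreen beads, 10 min, then plate read.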
HP1b chromo inh = HP1-beta chromodomain-methylated histone interaction inhibition | Potency, µM (doses to about 114 µM), for the others: at the highest dose activity change, negative = inhibition, usual class: inhibitors | AlphaScreen HP1-beta / biotin-H3K9me3 peptide binding | 0.56% of 390,000 active; also: nearly all actives have a fitted effect of over 70% in size
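AlphaScreen: HP1-beta (50 nM) preformed 30 min with biotin-H3(1-18)K9me3 peptide (50 nM) in PBS pH 7.4, 0.01% Tween-20. Compound added for 30 min at RT, then streptavidin donor/nickel chelate acceptor beads (10 ug/mL) for 30 min.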
* hit, by the source's call; [ ] = another dose, or the depositor's remark. Calls follow the shape of the dose curve; as a rule, active = well fitted curve in the direction sought with a large enough effect; inconclusive = small, poorly fitted or top-dose-only effect, or another doubt; inactive = no such curve, though single readings can be large; an effect the other way counts as inactive or inconclusive. Potency is read from the fitted curve at half-maximal effect.

Screening COc1ccc(C(c2nnnn2CCc2ccccc2)N2CCN(C3CCCC3)CC2)cc1 (stereo not drawn) returned ALOX12 inh inconclusive, JMJD2A Tudor inh -32%, Sfp PPTase inh 0%, BAZ2B block 5%, G9a inh 79µM* and HP1b chromo inh 11%.
Cc1cccc(CC(=O)N2CC3CC(C2)[C@H]2CCCC(=O)N2C3)c1 (stereo partly drawn) was read as ALOX12 inh 12%.
`CC(C)CNC(=O)CCc1ccc(C#N)cc1` gave ALOX12 inh 4%.
Screening N#Cc1c(NC(=O)CNc2ccccc2C(=O)NCC(F)(F)F)sc2c1CCCCC2 returned ALOX12 inh -27%.
Screening CCN(CC)S(=O)(=O)c1cccc(NC(=O)C2CC(=O)N(c3ccc4c(c3)OCCO4)C2)c1 (stereo not drawn) returned ALOX12 inh -11%, JMJD2A Tudor inh -21%, BAZ2B block -3%, G9a inh 50µM* and HP1b chromo inh -13%.
Screening Cc1cccc(S(=O)C(c2ccccc2)c2ccccc2)c1 (stereo not drawn) returned ALOX12 inh inconclusive, JMJD2A Tudor inh 4% and HP1b chromo inh 42%.
Screening CCc1cc(CC)n(-c2nc3c(c(=O)n(CC(N)=O)c(=O)n3C)n2CC(C)C)n1 returned ALOX12 inh 17%.
For Cc1c(C(=O)NNC(=S)Nc2cccc(Cl)c2)nnn1-c1ccccc1 the results were ALOX12 inh -29%, JMJD2A Tudor inh inconclusive, Sfp PPTase inh -2%, BAZ2B block 56µM*, G9a inh 11µM* and HP1b chromo inh -5%.
For COC(=O)CCC[N+](C)(C)C the results were Sfp PPTase inh 5% and G9a inh -2%[12.7 µM].
Cc1ccc(CN2CCC(CNC(=O)c3c(C)oc4ncnc(N5CCOCC5)c34)C2)cc1 (stereo not drawn) was read as ALOX12 inh -17%.
Screening Cn1ccc(NC(=O)CCc2ncc(-c3ccccc3)o2)n1 returned ALOX12 inh -29%.
For C=CCNC(=S)Nc1cccc2ccccc12 the results were ALOX12 inh -3%, JMJD2A Tudor inh -9%, Sfp PPTase inh 79µM*, BAZ2B block -18%, G9a inh 45µM* and HP1b chromo inh 17%.
For CCC1(c2ccc(F)cc2)NC(=O)N(CC(=O)Nc2ccccc2C)C1=O (stereo not drawn) the results were ALOX12 inh -15%, JMJD2A Tudor inh 71µM*, Sfp PPTase inh 7%, BAZ2B block -5%, G9a inh -7% and HP1b chromo inh 6%.
For CCOc1ccccc1NC(=O)N1CCN(Cc2nc(-c3ccc(C)cc3)oc2C)CC1 the results were ALOX12 inh -24%.
For CCCCC(=O)NC(=S)Nc1cccc(Cl)c1N1CCCCC1 the results were ALOX12 inh 35µM*, JMJD2A Tudor inh 15%, Sfp PPTase inh 10%, BAZ2B block -1%, G9a inh 1%[59 µM] and HP1b chromo inh 30%.
Cc1cccc(C(=O)Nc2ccc(CC(=O)N(C)C)cc2)c1 was read as ALOX12 inh -4%.
Screening Nn1c(Cc2cccc3ccccc23)nnc1SCc1ccccc1 returned ALOX12 inh -17%, JMJD2A Tudor inh -10%, Sfp PPTase inh -12%, BAZ2B block 1%, G9a inh -7%[59 µM] and HP1b chromo inh 32%.
For CN(C)c1ccc(NC(=O)N2CCOCC2)cc1 the results were ALOX12 inh 0%, JMJD2A Tudor inh inconclusive, Sfp PPTase inh 40µM*, BAZ2B block inconclusive, G9a inh 4µM* and HP1b chromo inh -12%.
`Clc1ccc(CSc2ncccn2)cc1` gave ALOX12 inh -2%[57.4 µM], JMJD2A Tudor inh 61%, Sfp PPTase inh -6%, BAZ2B block 38%, G9a inh 32%[59 µM] and HP1b chromo inh 66%.
